The values that follow come from PubChem BioAssay (EPA / NIEHS).

Results filed as inconclusive are left out. Activity calls are given as the source filed them. Rule for the calls: active = hit-call score of the fitted dose curve at least 0.9, where 1 is the maximum; inconclusive = response in the unintended direction; inactive = score below 0.9.

For assay [1], the target named is human Histamine 1 Receptor (H1), HRH1 (gene 3269) (UniProt P35367). The assay is described as follows: NVS_GPCR_hH1: NovaScreen (NVS) G Protein-Coupled Receptor Assay for human Histamine 1 Receptor (H1) (AID 2283268). Summed up:
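Filter-based scintillation detection of radioligand binding to human H1, 1 h incubation; chemicals screened in duplicate at 25 uM, then concentration-response; signal loss relative to DMSO taken as activity.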

In assay [2] the target is human Neurotensin Receptor (NTS), NTSR1 (gene 4923) (UniProt P30989). The assay is described as follows: NVS_GPCR_hNTS: NovaScreen (NVS) G Protein-Coupled Receptor Assay for human Neurotensin Receptor (NTS) (AID 2283279). Here is the method:
NVS_GPCR_hNTS is a biochemical, single-readout assay that uses extracted gene-proteins from CHO in a cell-free assay. Measurements were taken 1 hour after chemical dosing in a 96-well plate.NVS_GPCR_hNTS is one of one assay component(s) measured or calculated from the NVS_GPCR_hNTS assay. It is designed to make measurements of radioligand binding, a form of binding reporter, as detected with scintillation counting signals by Filter-based radiodetection technology.Data from the assay component NVS_GPCR_hNTS was analyzed into 1 assay endpoint. This assay endpoint, NVS_GPCR_hNTS, was analyzed in the positive analysis fitting direction relative to DMSO as the negative control and baseline of activity. […] Furthermore, this assay endpoint can be referred to as a primary readout, because the performed assay has only produced 1 assay endpoint. […]
Binding assays used specific radioligands (tritiated, iodinated) with non-radioactive competitive displacement ligands in agonist or antagonist protocols (as indicated) and various reference compounds and inhibitors to titrate specific binding to receptors and transporters. Most enzyme assays (CYPs, kinases, phosphatases, proteases, HDACs) used recombinant protein and specific substrates (fluorescence mostly, some colorimetric and radioactive) and inhibitors, followed by a biochemical separation of substrate and product. […]

The target of assay [3] is human Leukotriene B4 Receptor 1 (LTB4-BLT1), LTB4R (gene 1241) (UniProt Q15722). The assay is described as follows: NVS_GPCR_hLTB4_BLT1: NovaScreen (NVS) G Protein-Coupled Receptor Assay for human Leukotriene B4 Receptor 1 (LTB4-BLT1) (AID 2283271). Summed up:
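Cell-free human neutrophil receptor preparation, 1 h exposure, radioligand binding read by filter scintillation counting. Single 25 uM duplicate screen, then concentration series topping at 50 uM; binding loss scored against DMSO baseline.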

Assay [4] concerns the target human Purinergic Receptor P2Y, P2RY1 (gene 5028) (UniProt P47900). The assay is described as follows: NVS_GPCR_hPY2: NovaScreen (NVS) G Protein-Coupled Receptor Assay for human Purinergic Receptor P2Y (AID 2283281). Summed up: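 Filtration scintillation readout of radioligand displacement on U937 extract, measured 1 h post-dosing. Single 25 uM duplicate screen, then singleton concentration series to 50 uM for chemicals passing threshold; DMSO as baseline.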

Sequence of human Histamine 1 Receptor (H1), HRH1 (gene 3269) (P35367 whole entry, looked up): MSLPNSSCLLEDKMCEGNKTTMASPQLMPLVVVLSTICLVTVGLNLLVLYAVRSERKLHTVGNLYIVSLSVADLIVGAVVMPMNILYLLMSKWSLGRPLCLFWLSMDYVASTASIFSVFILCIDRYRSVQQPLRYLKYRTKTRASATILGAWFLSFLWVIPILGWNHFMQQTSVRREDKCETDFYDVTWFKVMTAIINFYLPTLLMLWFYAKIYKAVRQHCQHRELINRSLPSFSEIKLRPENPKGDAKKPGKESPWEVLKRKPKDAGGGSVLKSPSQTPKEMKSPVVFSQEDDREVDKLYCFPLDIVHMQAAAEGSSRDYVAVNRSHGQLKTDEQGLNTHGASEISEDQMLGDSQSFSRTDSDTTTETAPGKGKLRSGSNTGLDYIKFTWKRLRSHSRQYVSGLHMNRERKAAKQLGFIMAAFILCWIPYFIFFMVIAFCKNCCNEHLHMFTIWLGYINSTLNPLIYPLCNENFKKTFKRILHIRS
Sequence of human Purinergic Receptor P2Y, P2RY1 (gene 5028) (P47900 whole entry, looked up): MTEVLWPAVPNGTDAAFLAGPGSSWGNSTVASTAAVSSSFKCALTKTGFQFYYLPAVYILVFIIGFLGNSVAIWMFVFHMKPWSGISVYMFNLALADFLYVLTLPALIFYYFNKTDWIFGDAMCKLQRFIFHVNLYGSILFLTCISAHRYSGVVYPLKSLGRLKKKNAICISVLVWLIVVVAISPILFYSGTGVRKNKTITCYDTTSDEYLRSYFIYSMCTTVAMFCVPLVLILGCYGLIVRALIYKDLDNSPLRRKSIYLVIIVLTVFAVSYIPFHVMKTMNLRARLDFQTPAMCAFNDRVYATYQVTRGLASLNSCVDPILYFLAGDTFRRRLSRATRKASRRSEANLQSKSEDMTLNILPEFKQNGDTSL
Sequence of human Neurotensin Receptor (NTS), NTSR1 (gene 4923) (P30989 whole entry, looked up): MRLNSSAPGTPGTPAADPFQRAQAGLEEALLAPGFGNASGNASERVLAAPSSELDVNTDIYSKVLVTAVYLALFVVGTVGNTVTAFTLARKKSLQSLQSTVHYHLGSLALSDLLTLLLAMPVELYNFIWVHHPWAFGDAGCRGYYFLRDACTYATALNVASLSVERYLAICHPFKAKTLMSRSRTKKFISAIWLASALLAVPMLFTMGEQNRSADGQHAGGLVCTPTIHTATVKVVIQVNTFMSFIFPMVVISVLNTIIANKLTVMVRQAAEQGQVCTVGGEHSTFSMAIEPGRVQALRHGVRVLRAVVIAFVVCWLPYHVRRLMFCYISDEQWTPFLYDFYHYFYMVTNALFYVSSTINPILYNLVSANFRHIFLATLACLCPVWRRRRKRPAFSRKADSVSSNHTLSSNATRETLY
Sequence of human Leukotriene B4 Receptor 1 (LTB4-BLT1), LTB4R (gene 1241) (Q15722 whole entry, looked up): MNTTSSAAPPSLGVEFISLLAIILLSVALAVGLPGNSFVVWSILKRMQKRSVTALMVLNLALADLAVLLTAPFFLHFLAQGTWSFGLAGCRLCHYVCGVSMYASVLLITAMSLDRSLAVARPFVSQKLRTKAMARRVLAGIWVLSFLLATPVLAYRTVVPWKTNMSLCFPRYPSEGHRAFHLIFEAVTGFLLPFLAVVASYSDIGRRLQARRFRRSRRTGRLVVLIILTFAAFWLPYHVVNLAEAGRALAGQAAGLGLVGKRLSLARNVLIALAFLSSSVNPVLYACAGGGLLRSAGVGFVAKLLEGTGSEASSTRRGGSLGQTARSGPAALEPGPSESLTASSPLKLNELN

For the compound `CCC[CH2][Sn]([Cl])([CH2]CCC)[CH2]CCC`, the half-maximal activity concentration (AC50) in assay [1] was 1420 nM (active). As to `CCOC(=O)[C@]1(c2ccccc2)Oc2ccccc2[C@@H]1N`, in assay [1], the half-maximal activity concentration (AC50) is 471 nM (active). Moreover, the result in assay [2] was inactive.

With `C[C@]12C=CC3=C4CCC(=O)C=C4CC[C@H]3[C@@H]1CC[C@@H]2O`, the compound was classed as inactive in assay [3]. Take `CCCCCCCCn1sccc1=O`: the outcome in assay [4] was inactive.
